Experimental findings from PubChem BioAssay are described below.

The structures appear in SMILES notation. Records with an inconclusive call do not appear. The source made the active and inactive calls.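 The calls were made as follows, unless noted: active = growth inhibition above 25% in both replicates, a cutoff set 3 SD above the mean; inconclusive = above 25% in only one replicate; inactive = the rest.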

Assay [1] can be described thus: Her2 expression decrease, cell viability multiplex – SKBR3 breast tumor cells, AlphaScreen, ATP viability, primary screen (AID 461;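 active = Her2 level under about 52% in both replicate screens, with viability over 70% of control, limit read from the data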;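 as to Her2 level: lower value means less Her2 protein in the cells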;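 as to viability: percent of carrier control wells set as 100% viability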). Particulars: SKBR3 Her2 protein level, 18-24 h, measured here: SKBR3 viability, ATP luminescence, at 10 µM.
The target in assay [2] is Receptor tyrosine-protein kinase erbB-2 (Homo sapiens) (UniProt P04626). The description is as above. Particulars: 18-24 h, at 10 µM, stronger effect = lower value.
Assay [3] can be described thus: reduced viability of SK-BR-3 breast cancer cells – cell-based, 24 h, human, pilot screen (AID 572;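 active = viability at or below 10% of carrier control in both of two separate runs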;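 also: compound exposure lasted between 18 and 24 h rather than exactly 24 h; 100% = carrier-treated control wells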). The conditions noted are these: SK-BR-3 viability, CellTiter-Glo luminescence, at 10 µM, stronger effect = lower value. (In general: In ATP-based viability assays light output follows the ATP content of the culture.)
The nature of assay [4]: HUVEC growth inhibition – cell-based, human, primary screen (AID 575;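 active = viability at or below 30% in both replicate assays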;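 also: 100% = median of untreated cell wells with 0.1% DMSO on each plate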). Particulars: HUVEC proliferation, CellTiter-Glo luminescence, 72 h; at 10 µM; stronger effect = lower value.
A short description of assay [5]: H69AR cell proliferation blockers – human, duplicate replicates, primary screen (AID 580;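 active = viability at or under a set limit in both replicates, limit being median viability minus 3 SD, cut at about 48% in these data, passing the limit was not always enough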;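 also: 100% = mean luminescence of untreated wells and 0% = no signal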). Particulars: H69AR lung tumor cells viability, ATP luminescence, 72 h; at 10 µM; stronger effect = lower value.
Assay [6] in a line: MRP1 drug-resistance reversers in H69AR cells – cell-based, doxorubicin co-treatment, pilot screen (AID 601;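 active = viability loss from added drug above about 55%, and viability with drug at most 40%, in both replicates, limit read from the data, passing the limit was not always enough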). Particulars: CellTiter-Glo, 72 h, at 10 µM; for differential viability (reversal): stronger effect = higher value.
A short description of assay [7]: yeast transport mutant growth inhibition pilot in 384-well plates, post-Golgi transport modulator project (AID 636; in the data active = inhibition above about 31%). Particulars: absorbance 615 nm, about 18 h, stronger effect = higher value.
Assay [8] in a line: growth suppression of yeast trafficking mutant, preliminary HTS, modulators of trafficking downstream of Golgi apparatus project, 1536-format plate, OD 615 nm (AID 637; in the data active = inhibition above about 30%). Particulars: yeast transport mutant growth, absorbance 615 nm, 18 h; stronger effect = higher value.
The nature of assay [9]: S. cerevisiae growth inhibition in permissive medium (OD615), pilot counter-assay for S. cerevisiae lifespan shortening project, permissive growth control (AID 705). Particulars: OD615, 24 h, at 10 µM, stronger effect = higher value.
The nature of assay [10]: S. cerevisiae growth inhibition in restrictive medium, OD615, pilot screen, restrictive growth control, yeast lifespan reduction project (AID 706;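 active = growth inhibition above a set limit, 3 SD over mean compound inhibition, in both replicates, cut at about 43% in these data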;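 also: modified DeaD lifespan yeast strain shifted to restrictive glucose medium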). Particulars: OD615, 48 h, at 10 µM, stronger effect = higher value.
A short description of assay [11]: doxorubicin toxicity protection in MRP-1 cells – H69AR cells, CellTiter-Glo, duplicate, MRP-1 activator project, pilot screen (AID 807;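 active = viability increase at or above a cutoff of the median across tested compounds plus 3 SD, cut at about 8.5% in these data, passing the limit was not always enough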;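 also: compound pretreatment 18-22 h then 72 h combined with doxorubicin; 0% = doxorubicin alone and 100% = vehicle without doxorubicin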). Particulars: H69AR viability with doxorubicin, CellTiter-Glo luminescence; at 10 µM; stronger effect = higher value.
Assay [12] is described as follows: viability of HCT116 without oncogenic beta-catenin – human colon tumor cells, pilot screen (AID 823;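 active = cell viability at or below a set limit in both duplicate runs, the limit being the all-compound median minus 4 SD, cut at about 23% in these data, passing the limit was not always enough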;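 also: 0% = wells killed by 20 µM Hyamine and 100% = untreated DMSO cell wells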). Particulars: HCT116 beta-catenin knockout viability, CellTiter-Glo, 60 h; at 10 µM; stronger effect = lower value.
A short description of assay [13]: RAM pathway blockade in budding yeast – dse1pr::URA3 reporter, 5-FOA selection, pilot screen (AID 869;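 active = inhibition over a set limit, the all-compound mean plus 3 SD, in both replicate runs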;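 also: 0% = DMSO wells with no growth and 100% = 10 µM 1-NA-PP1 with full growth; RAM network block rescues cells from 5-FOA so hits raise OD615 growth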). The conditions noted are these: S. cerevisiae dse1pr::URA3 5-FOA growth, OD615, 2 d; at 10 µM; stronger effect = higher value; strain carries analog-sensitive mutant Cbk1 kinase.
A short description of assay [14]: RAM signaling pathway blockade in yeast – S. cerevisiae, Pdr1DBD-CYC8 efflux-inhibited sensitized strain, primary screen (AID 1298;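 active = RAM network inhibition above 8.4% in each of two replicates, 3 SD over the compound average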;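 also: 0% = DMSO untreated cells without growth and 100% = 10 µM 1-NA-PP1 full growth; higher means more yeast growth rescued from 5-FOA killing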). Particulars: S. cerevisiae cbk1-as DSE1-URA3 strain, 5-FOA growth OD615, 2 d; at 50 µM; stronger effect = higher value.
A short description of assay [15]: viability of PTEN-null HCT116 cells – cell-based, HCT116 clonal line, CellTiter-Glo, pilot screen (AID 824;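 active = viability at or below 27.92% in each of two runs, the all-compound median minus 4 SD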;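 also: 0% = 20 µM Hyamine control and 100% = vehicle cell control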). Particulars: HCT116 PTEN-deleted viability, 60 h, at 10 µM, stronger effect = lower value.
[16] abbreviates: H69AR cells + 2 uM doxorubicin, measured here: viability with 2 uM doxorubicin, stronger effect = lower value.
Setting [17] is: H69AR cells, compound alone cytotoxicity.

Sequence of Receptor tyrosine-protein kinase erbB-2 (Homo sapiens) (P04626 whole entry, looked up): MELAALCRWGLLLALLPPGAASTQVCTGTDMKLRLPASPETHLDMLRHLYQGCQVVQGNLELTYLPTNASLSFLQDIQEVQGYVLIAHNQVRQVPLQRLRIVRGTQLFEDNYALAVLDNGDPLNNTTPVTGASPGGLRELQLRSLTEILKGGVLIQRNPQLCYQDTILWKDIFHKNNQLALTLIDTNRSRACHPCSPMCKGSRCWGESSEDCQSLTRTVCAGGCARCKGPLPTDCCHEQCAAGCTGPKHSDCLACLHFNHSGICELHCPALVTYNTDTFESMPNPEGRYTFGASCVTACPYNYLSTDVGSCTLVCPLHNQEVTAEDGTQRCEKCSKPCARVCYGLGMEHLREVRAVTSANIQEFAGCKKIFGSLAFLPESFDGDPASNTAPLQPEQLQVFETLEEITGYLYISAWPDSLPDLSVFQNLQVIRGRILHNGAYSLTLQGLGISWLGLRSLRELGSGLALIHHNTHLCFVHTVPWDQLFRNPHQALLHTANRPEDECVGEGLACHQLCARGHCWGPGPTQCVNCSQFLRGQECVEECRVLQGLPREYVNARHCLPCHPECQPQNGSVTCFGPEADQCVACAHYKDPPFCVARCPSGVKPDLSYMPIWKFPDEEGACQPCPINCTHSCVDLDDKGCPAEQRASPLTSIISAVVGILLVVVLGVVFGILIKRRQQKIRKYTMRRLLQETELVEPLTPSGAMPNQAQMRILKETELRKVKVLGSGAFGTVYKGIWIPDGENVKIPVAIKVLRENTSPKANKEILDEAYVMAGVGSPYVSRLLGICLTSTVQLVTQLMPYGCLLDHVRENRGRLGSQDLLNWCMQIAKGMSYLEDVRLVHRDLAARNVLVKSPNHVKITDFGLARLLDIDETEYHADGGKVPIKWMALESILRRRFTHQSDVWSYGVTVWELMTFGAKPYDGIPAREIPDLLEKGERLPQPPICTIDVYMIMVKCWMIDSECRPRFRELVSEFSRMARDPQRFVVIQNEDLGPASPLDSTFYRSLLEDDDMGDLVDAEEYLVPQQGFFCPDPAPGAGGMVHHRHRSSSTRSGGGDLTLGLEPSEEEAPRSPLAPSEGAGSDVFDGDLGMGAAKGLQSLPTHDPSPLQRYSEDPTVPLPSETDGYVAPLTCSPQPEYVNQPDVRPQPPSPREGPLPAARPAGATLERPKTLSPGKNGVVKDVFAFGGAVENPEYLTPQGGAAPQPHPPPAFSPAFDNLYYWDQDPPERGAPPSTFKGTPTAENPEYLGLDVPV

Usually viability stands for a read-out of living cells in per cent, often relative to untreated cells. As a reminder, the inhibition is the drop in the measured response relative to a control, in per cent. On to `C(/CCc1ccccc1)=N\n1cnnc1`, for which the viability is 105% in assay [1]; 105% (inactive) in [3]; 117% (inactive) in [4]; 99% (inactive) in [5]; 89.1% in assay [6] (setting [16]); 99% in assay [6] (setting [17]). Further, in [12], the viability is 102% (inactive). Besides, in assay [2], the Her2 level is 94.5% (inactive). Besides, the differential viability (reversal) in [6] (H69AR cells + 2 uM doxorubicin) is 9.93% (inactive). Moreover, the figures for the inhibition in [7], in assay [8] and in [13] were -5.07% (inactive), 8.03% (inactive) and 0.44% (inactive), respectively. Further, the growth inhibition in assay [9] was -14.7% (inactive); in assay [10] it was 1.89% (inactive). For the same compound, in [11], the viability increase was -1.24% (inactive). Further, in [14], the RAM network inhibition was 5.92% (inactive).
With `Cc1noc(/C=C/N(C)C)c1S(=O)(=O)N1CCCC(C(=O)NCCC2=CCCCC2)C1` (configuration not stated), the viability was 94.5% in [1]; 94.5% (inactive) in [3]; 79.7% (inactive) in [4]; 104% (inactive) in assay [5]; 88.7% in assay [6] (setting [16]); 104% in assay [6] (setting [17]). Moreover, the viability in assay [12] was 92.1% (inactive); in [15] it was 72.8% (inactive). In [2], the Her2 level was 79% (inactive). Further, in assay [6] (H69AR cells + 2 uM doxorubicin), the differential viability (reversal) was 15.8% (inactive). The inhibition in assay [7] was -1.87% (inactive); in assay [8] it was -1.31% (inactive); in assay [13], 1.23% (inactive). The growth inhibition in assay [9] is -0.38% (inactive); in [10] it was -11.2% (inactive). For the same compound, the viability increase in assay [11] was 2.75% (inactive). For the same compound, the RAM network inhibition in assay [14] was 6.39% (inactive).
Turning to `CCOc1ccc(OCCCCN(C)C)cc1`, the viability in assay [1] is 89%; in [3], 89% (inactive); in assay [4] it was 87.2% (inactive); in [5] it was 88.5% (inactive); in assay [6] (setting [16]), 86.7%; in assay [6] (setting [17]), 88.5%. The viability in assay [12] is 96.8% (inactive); in assay [15], 93.5% (inactive). Besides, the Her2 level in [2] was 92.5% (inactive). In addition, the differential viability (reversal) in assay [6] (H69AR cells + 2 uM doxorubicin) was 1.8% (inactive). The values for the inhibition in assay [7], in [8] and in assay [13] were -0.64% (inactive), 1.5% (inactive) and 3.26% (inactive), respectively. The growth inhibition was -10% (inactive) in [9] and 3.69% (inactive) in [10]. The viability increase in [11] was -0.48% (inactive). Moreover, the RAM network inhibition in assay [14] was 6.13% (inactive).
With `Cc1cc(C)c2c(=O)n(CC(=O)N3CCC(Cc4ccccc4)CC3)sc2n1`, the viability in assay [1] is 108%; in [3], 108% (inactive); in [4], 77% (inactive); in assay [5], 3.96% (active); in assay [6] (setting [16]), 10.3%; in assay [6] (setting [17]), 3.96%. Also, the viability in assay [15] is 68.7% (inactive). Besides, the Her2 level in assay [2] was 84% (inactive). The differential viability (reversal) in assay [6] (H69AR cells + 2 uM doxorubicin) was -6.3% (inactive). For the same compound, the inhibition in assay [7] was -6.53% (inactive); in assay [8] it was -2.17% (inactive); in assay [13] it was 1.6% (inactive). The growth inhibition is 73% (active) in assay [9] and 89.2% (active) in assay [10]. Besides, the viability increase in [11] is -6.66% (inactive). Also, the RAM network inhibition in [14] was 3.67% (inactive).
Turning to `CC(C)c1ccc(NC(=O)CCNS(=O)(=O)c2cccc3nonc23)cc1`, the viability was 98.5% in assay [1]; 98.5% (inactive) in assay [3]; 84.6% (inactive) in assay [4]; 95.3% (inactive) in [5]; 93.9% in assay [6] (setting [16]); 95.3% in assay [6] (setting [17]). Further, in assay [15], the viability is 86.3% (inactive). Moreover, the Her2 level in [2] was 89% (inactive). The differential viability (reversal) in [6] (H69AR cells + 2 uM doxorubicin) was 1.35% (inactive). Moreover, the inhibition in assay [7] was -8.9% (inactive); in assay [8], -3.17% (inactive); in assay [13], 0.265% (inactive). Also, the results for the growth inhibition in assay [9] and in [10] were -7.97% (inactive) and -5.83% (inactive), respectively. Moreover, the viability increase in [11] was -1.42% (inactive). Moreover, the RAM network inhibition in assay [14] is 1.64% (inactive).
